The text below walks through data of PubChem BioAssay (NCI).

The panel holds about 83,000 compounds, 20% with a hit somewhere; the sample as a whole holds those more often.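 Each cell line was grown in a 96-well plate and treated with one concentration of compound for 48 hours. Values below 10 were considered active.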 A number with no mark means an inactive call. Active and inactive are the calls of the source.

Test systems include HCT-15 colon; HT29 colon; SNB-75 CNS; SNB-19 CNS; U251 CNS; PC-3 prostate; SK-MEL-5 melanoma; UACC-62 melanoma; LOX IMVI melanoma; SK-MEL-28 melanoma; SK-MEL-2 melanoma; EKVX NSCLC; SN12C renal; UO-31 renal; TK-10 renal; ACHN renal; CAKI-1 renal; A498 renal; CCRF-CEM leukemia; MOLT-4 leukemia.
Assay in all cases: NCI-60 one-dose screen, 48 h (100 = growth as untreated, 0 = no growth, -100 = all killed)
Conditions in all cases: 10 µM unless noted

As to `COc1cc(C(=O)c2cc(C)c3[nH]c4ccc(O)cc4c3c2C)cc(OC)c1OC`, the growth is 8.88% (active) with HCT-15 colon; 14.5% in the assay on HT29 colon; 37.3% in the assay with SNB-75 CNS; 54.1% with SNB-19 CNS; 11.5% with U251 CNS; 24.9% in the assay on PC-3 prostate. In addition, the growth was -49.4% (active) with SK-MEL-5 melanoma; 59.8% in the assay on UACC-62 melanoma; 13% in the assay on LOX IMVI melanoma; 55.7% with SK-MEL-28 melanoma; 62.3% in the assay on SK-MEL-2 melanoma; 35.9% with EKVX NSCLC. Also, the growth was 25% in the assay on SN12C renal; 22.2% in the assay with UO-31 renal; 93.3% in the assay on TK-10 renal; 24.3% in the assay on ACHN renal; 24.5% in the assay on CAKI-1 renal; -12.7% (active) in the assay with A498 renal. For the same compound, the growth in the assay with CCRF-CEM leukemia is 15.5%; in the assay with MOLT-4 leukemia, 15.1%.

Turning to `C/C=C(\C)C(=O)N[C@H]1[C@@H](OC(C)=O)C[C@]2(C)C3CC[C@@]4(C)C(CC[C@@H]4C(C)N(C)C)C3CCC2[C@H]1O` (stereo not given in full), the growth was 2.88% (active) with HCT-15 colon; 11.3% in the assay with HT29 colon; 60.3% with SNB-75 CNS; 101% in the assay with SNB-19 CNS; 68.7% in the assay on U251 CNS; 45% with PC-3 prostate. The growth in the assay with SK-MEL-5 melanoma was 5.99% (active); in the assay with UACC-62 melanoma, 13.6%; in the assay with LOX IMVI melanoma, 16.8%; in the assay with SK-MEL-28 melanoma, -35.8% (active); with SK-MEL-2 melanoma, 97.2%; in the assay with EKVX NSCLC, 62.7%. Also, the growth in the assay with SN12C renal was 75.3%; in the assay with UO-31 renal, 10.5%; in the assay with TK-10 renal, 65.5%; in the assay with ACHN renal, 67.9%; in the assay on CAKI-1 renal, 65.6%; in the assay with A498 renal, 85.8%. Further, the growth in the assay with CCRF-CEM leukemia was 39.7%; in the assay with MOLT-4 leukemia, 65.6%.

As to `CS(=O)(=O)N(c1cc(-c2ccc3ncnc(Nc4ccc(F)c(Cl)c4)c3c2)cnc1Cl)S(C)(=O)=O`, the growth in the assay on HCT-15 colon is 29.5%; in the assay on HT29 colon it was 31.5%; in the assay on SNB-75 CNS it was -4.86% (active); with SNB-19 CNS, 50%; in the assay with U251 CNS, 38.2%; in the assay on PC-3 prostate it was 34.8%. Also, the growth with SK-MEL-5 melanoma was 31.3%; in the assay on UACC-62 melanoma, 10.3%; in the assay with LOX IMVI melanoma it was 32.2%; in the assay on SK-MEL-28 melanoma it was 23.5%; in the assay on SK-MEL-2 melanoma it was 27.3%; with EKVX NSCLC, 26.3%. Also, the growth with SN12C renal is 31.6%; with UO-31 renal, 17.1%; in the assay on TK-10 renal, 19%; in the assay on ACHN renal, 35.5%; with CAKI-1 renal, 31.9%; in the assay on A498 renal it was -30.8% (active). The results for the growth with CCRF-CEM leukemia and in the assay with MOLT-4 leukemia were 18.4% and 6.91% (active), respectively.

On to `Cc1cc(O)c(C2=NN(c3ccc(S(N)(=O)=O)cc3)C(/C=C/c3ccccc3)C2)cc1Cl` (stereo not given), for which the growth in the assay with HCT-15 colon is 85.7%; with HT29 colon, 33.5%; in the assay with SNB-75 CNS, 51.3%; with SNB-19 CNS, 66.4%; with U251 CNS it was 22.5%; with PC-3 prostate it was 32.6%. For the same compound, the growth was 19.1% in the assay on SK-MEL-5 melanoma; -10.9% (active) in the assay on UACC-62 melanoma; 18.5% with LOX IMVI melanoma; 23.9% with SK-MEL-28 melanoma; 34.1% with SK-MEL-2 melanoma; 68.8% in the assay with EKVX NSCLC. In addition, the growth in the assay on SN12C renal was 66.4%; with UO-31 renal, 78.2%; in the assay with TK-10 renal, 68.3%; with ACHN renal it was 33.1%; in the assay on CAKI-1 renal it was 48.7%; with A498 renal, 39.9%. The figures for the growth in the assay on CCRF-CEM leukemia and in the assay with MOLT-4 leukemia were 66.2% and 73.3%, respectively.

For the compound `COc1cc2cc(Oc3ccc(NC(=O)Nc4ccc(Cl)c(C(F)(F)F)c4)cc3)c(C)nc2cc1OCCN1CCOCC1`, the growth with HCT-15 colon is 13.7%; with HT29 colon it was 12%; in the assay on SNB-75 CNS, 53.3%; with SNB-19 CNS, 24.4%; in the assay on U251 CNS, 14.8%; with PC-3 prostate it was 13%. Further, the growth in the assay with SK-MEL-5 melanoma was -34.7% (active); in the assay on UACC-62 melanoma it was 29.9%; with LOX IMVI melanoma, 9.99% (active); in the assay on SK-MEL-28 melanoma it was 42.9%; in the assay with SK-MEL-2 melanoma, 31.4%; in the assay on EKVX NSCLC, 17.2%. Besides, the growth was 10.1% in the assay on SN12C renal; 28.2% in the assay on UO-31 renal; 42.8% with TK-10 renal; 10% in the assay on ACHN renal; 18.7% in the assay with CAKI-1 renal; 41.5% in the assay with A498 renal. Moreover, the growth is 10.4% in the assay on CCRF-CEM leukemia and -4.07% (active) in the assay on MOLT-4 leukemia.

With `CCCCCCn1c(-c2ccc(C(=O)O/N=C(\N)c3ccc(OC)cc3)cc2)nc(-c2ccccc2)c1-c1ccccc1`, the growth in the assay with HCT-15 colon is -41.1% (active); in the assay with HT29 colon it was 22%; with SNB-75 CNS it was -20.3% (active); in the assay with SNB-19 CNS it was 32.5%; in the assay on U251 CNS, -42.9% (active); in the assay on PC-3 prostate, 3.94% (active). The growth was 49.9% in the assay on SK-MEL-5 melanoma; 18.1% in the assay with UACC-62 melanoma; -91.6% (active) in the assay with LOX IMVI melanoma; 42.1% in the assay on SK-MEL-28 melanoma; 47.3% in the assay on SK-MEL-2 melanoma; -75.6% (active) in the assay on EKVX NSCLC. The growth was -70.3% (active) in the assay with SN12C renal; -86.4% (active) with UO-31 renal; -73.6% (active) in the assay on TK-10 renal; -91.5% (active) in the assay on ACHN renal; -64.5% (active) in the assay on CAKI-1 renal; 4.08% (active) in the assay on A498 renal. The growth with CCRF-CEM leukemia is -35% (active); with MOLT-4 leukemia, -35.7% (active).

Regarding `c1ccc(-c2nc3nonc3nc2-c2ccccc2)cc1`, the growth in the assay with HCT-15 colon was 68.3%; with HT29 colon, 82.7%; in the assay on SNB-75 CNS, 65.4%; with SNB-19 CNS, 77.8%; in the assay with U251 CNS it was 58.3%; in the assay on PC-3 prostate, 46.5%. Besides, the growth in the assay with SK-MEL-5 melanoma was 63.8%; in the assay with UACC-62 melanoma, 58.7%; in the assay with LOX IMVI melanoma, 56%; in the assay with SK-MEL-28 melanoma, 90.3%; with SK-MEL-2 melanoma, 79%; in the assay on EKVX NSCLC it was 67%. Also, the growth in the assay on SN12C renal is 68.7%; in the assay on UO-31 renal, 36.3%; in the assay on TK-10 renal, 81.4%; with ACHN renal it was 53.9%; with CAKI-1 renal it was 51%; in the assay on A498 renal it was -10.9% (active). The growth was 80.7% in the assay on CCRF-CEM leukemia and 70.9% in the assay with MOLT-4 leukemia.
